The list is not random: actives were taken first. Their share in the collection is about 12%.
PLK1 PBD block – PLK1 (human) polo-box domain binding inhibition; P53350; AID 720504; Plk1 PBD binding of FITC phosphopeptide, fluorescence polarization; actives 2.8% (n = 360,000); Potency, µM, without a hit: max response, negative = inhibition, actives largely listed as inhibitors; also: series mostly up to about 57 µM; % is scaled to controls: 0 for no effect and ±100 for the full control effect; nearly all actives have a fitted effect of over 65% in size
JMJD2A Tudor – inhibitors of human JMJD2A Tudor domain. AlphaScreen JMJD2A-Tudor / H3K4me3 peptide binding. Potency, µM (highest dose often 114 µM), without a hit: at the top dose activity change, negative = inhibition, actives largely listed as inhibitors. actives 4.4% (n = 390,000); also: % is scaled to controls: 0 for no effect and ±100 for the full control effect; nearly all actives have a fitted effect of over 50% in size
HP1b binding inh – HP1-beta chromodomain-methylated histone interaction inhibition | AlphaScreen HP1-beta / biotin-H3K9me3 peptide binding | Potency, µM (top dose mostly 114 µM), inactives show at the top dose activity change, negative = inhibition, most hits filed as inhibitors | actives 0.56% (n = 390,000) | AID 540317; also: nearly all actives have a fitted effect of over 70% in size
Target sequence (P83916 whole entry, looked up): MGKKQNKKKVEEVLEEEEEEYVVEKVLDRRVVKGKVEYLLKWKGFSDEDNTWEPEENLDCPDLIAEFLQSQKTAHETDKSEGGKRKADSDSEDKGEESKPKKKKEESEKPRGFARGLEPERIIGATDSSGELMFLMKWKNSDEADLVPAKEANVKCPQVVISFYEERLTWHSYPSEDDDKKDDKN
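Compound inhibition of the preformed complex between 50 nM HP1-beta and 50 nM biotinylated H3K9me3 peptide was read by AlphaScreen. Buffer was PBS pH 7.4 with 0.01% Tween-20. Incubations ran 30 min at room temperature, with 10 ug/mL donor/acceptor beads.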
G9a inh – inhibitors of human histone lysine methyltransferase G9a; Q96KQ7; G9a H3K9 monomethylation, AlphaScreen, 2 h; Potency, µM (highest dose often 102 µM), without a hit: at the top dose activity, negative = inhibition, hits mostly inhibitors; actives 8.8% (n = 350,000); also: % is scaled to controls: 0 for no effect and ±100 for the full control effect; nearly all actives have a fitted effect of over 75% in size
Target sequence (Q96KQ7 913-1193 limits assumed): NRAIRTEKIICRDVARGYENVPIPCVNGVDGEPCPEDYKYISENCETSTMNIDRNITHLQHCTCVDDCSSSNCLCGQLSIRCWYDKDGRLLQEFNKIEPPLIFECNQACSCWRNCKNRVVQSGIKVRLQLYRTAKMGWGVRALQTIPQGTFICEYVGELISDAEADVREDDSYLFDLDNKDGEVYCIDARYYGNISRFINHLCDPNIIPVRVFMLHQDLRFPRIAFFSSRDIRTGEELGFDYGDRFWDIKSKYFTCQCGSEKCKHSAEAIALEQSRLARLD
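Using a bead-based AlphaScreen, monomethylated H3K9 product from 2 h room-temperature reactions (G9a 20 nM, peptide 500 nM, SAM 20 uM) was detected with 0.5 ug/mL rabbit anti-H3K9me1 antibody.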
Sfp PPTase inh – inhibitors of Bacillus subtilis Sfp phosphopantetheinyl transferase; actives 3.5% (n = 310,000); Biochemical Sfp PPTase activity, qHTS; Potency, µM, for the others: largest response in the series, negative = inhibition, actives largely listed as inhibitors;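 also: the enzyme is Sfp with the accession as filed and its product quenches rhodamine fluorescence; 0% = enzyme reaction without inhibitor and -100% = no enzyme wells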
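After 15 min at room temperature with compound, 15 nM Sfp received 5 uM rhodamine-CoA plus 12.5 uM BHQ-2-ybbR (50 mM Hepes pH 7.6, 10 mM MgCl2). Rate came from the fluorescence difference over 30 min, ex 525/em 598 nm.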
BAZ2B inh – inhibitors of human BAZ2B bromodomain; AlphaScreen BAZ2B-H3K14Ac peptide displacement; Potency, µM (doses to about 114 µM), inactives show at the top dose activity change, negative = inhibition, most hits filed as inhibitors; actives 4.4% (n = 360,000); also: % is scaled to controls: 0 for no effect and ±100 for the full control effect; nearly all actives have a fitted effect of over 60% in size
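AlphaScreen displacement: compounds (up to 110uM) incubated 30 min at room temperature with a preformed 50 nM BAZ2B/50 nM biotinylated H3K14Ac peptide complex in PBS pH 7.4 with Tween-20. Donor and acceptor beads at 10 ug/mL final added, 20 min light-protected before reading.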
* marks the source's active call; other numbers are inactive results; ? = inconclusive; · = no result given; [ ] = dose if it differs, or a comment. Calls follow the shape of the dose curve; as a rule, active = well fitted curve in the direction sought with a large enough effect; inconclusive = small, poorly fitted or top-dose-only effect, or another doubt; inactive = no such curve, though single readings can be large; an effect the other way counts as inactive or inconclusive. Potency is read from the fitted curve at half-maximal effect.

SMILES | PLK1 PBD block | JMJD2A Tudor | HP1b binding inh | G9a inh | Sfp PPTase inh | BAZ2B inh
N#C/C(=C\c1ccc(O)c([N+](=O)[O-])c1)c1nc2ccccc2s1 | 23.8µM* | 20µM* | ? | 3.98µM* | -24.7% | 25.1µM*
C=CCN(C(=O)Cn1c(C(=O)OC)cc2oc(C)cc21)c1ccccc1 | -9.5% | -13.1% | -1.8% | 44.7µM* | ? | 4.5%
COc1cc(CNc2ccc(N3CCN(C(C)=O)CC3)cc2)ccc1OCc1ccccc1 | -0.9% | 44.7µM* | 44.7µM* | 28.2µM* | -27.0% | 39.8µM*
Cc1ccc(S(=O)(=O)/N=C2\C(=O)c3ccccc3C([O-])=C2n2cc[n+](CCC(C)C)c2)cc1 | -6.0% | -19.6% | 5.5% | ? | 6.1% | -33.6%
COc1cc(C(=O)O)ccc1O | -1.9% | -16.2% | 26.6% | -5.7% | 5.4% | -2.7%
Cc1nn(-c2ccccc2)c(N)c1N=Nc1ccc2ccccc2c1 | -6.9% | 39.8µM* | ? | 39.8µM* | ? | 12.6µM*
COc1ccccc1C(=O)NC(=S)Nc1cccnc1Cl | ? | -25.4% | ? | 10µM* | 44.7µM* | -29.0%
N#CCNC1CC(=O)N(c2ccc(F)cc2)C1=O (stereo not drawn) | -14.2% | -18.8% | 1.2% | 7.94µM* | ? | -5.5%
O=C(/C=C/c1ccc(I)cc1)c1ccc(B(O)O)cc1 | · | · | · | · | 16.8% | ·
CC(=O)c1ccc(NC(=S)N2CCCCCC2)cc1 | -10.4% | -3.1% | 32.0% | -30.1% | 7.0% | -26.1%
Cn1cnc2c1c(=O)n(Cc1cccc(Br)c1)c(=O)n2C | -0.9% | -20.7% | 14.8% | -6.7%[12.7 µM] | ? | 10.0%
Cc1ccc(-c2[nH]ncc2/C=N/n2c(COc3ccccc3)nc3ccccc3c2=O)cc1 | 1.5% | -17.8% | 18.1% | -2.0%[59 µM] | 20.8% | 3.7%
Nc1cccc(CP(=O)(c2ccccc2)c2ccccc2)c1 | 4.5% | -1.0% | 30.8% | -8.7%[12.7 µM] | · | 11.7%
O=S(=O)(c1cc(Cl)ccc1Cl)N1CCN(c2ccccn2)CC1 | 1.2% | 18.7% | 44.3% | 23.2% | -5.4% | 6.5%
C/C(CC(=O)Nc1ccc(N(C)C)cc1)=N\NC(=O)c1ccc([N+](=O)[O-])cc1Cl | 21.2µM* | ? | ? | 44.7µM* | -13.8% | ?
O=C(Nc1ncccc1O)c1ccc2c(c1)OCO2 | 1.4% | 17.8µM* | 12.0% | ? | · | ?
Cc1nn(C)c2c1c(C(F)(F)F)cc(=O)n2C(C)C(=O)NCCc1ccccc1 (stereo not drawn) | · | -9.7% | -4.1% | 2.2%[59 µM] | · | -2.1%
CCOCCCNC(=O)CN1N=C(c2ccc(C)cc2)CCC1=O | -11.8% | -3.6% | 12.0% | 26.3% | -3.3% | 0.3%
Cn1c(N)c(C(=O)COC(=O)[C@H](Cc2ccccc2)N2C(=O)c3ccccc3C2=O)c(=O)n(C)c1=O | -4.8% | -26.2% | 18.9% | 0.7% | -5.8% | -8.9%
COc1ccc(-c2csc(N(CCCN(C)C)C(=O)c3ccc(C(C)(C)C)cc3)n2)cc1 | 6.4% | ? | -12.5% | ? | 2.0% | ?
CCOc1cc(/C=N/n2cnnc2)cc(Br)c1O | -2.4% | -6.8% | -6.4% | ? | 8.3% | -7.3%
Cc1cccc(NC(=O)c2sc3nc4c(c(-c5cccs5)c3c2N)CN(C)CC4)c1 | -27.8% | ? | -18.1% | 44.7µM* | ? | ?
CC(=O)Nc1ccccc1C(=O)C(=O)Nc1ccc(Cl)cc1 | 4.8% | -5.1% | 18.6% | -31.0% | 16.5% | -7.3%
CN(C)c1ccc(CNC(=O)C2CCCN(S(=O)(=O)c3ccc4c(ccn4C)c3)C2)cc1 (stereo not drawn) | · | -8.9% | 16.0%[57 µM] | ? | · | -16.3%
CCC12CN3CC(CC)(CN(C1)C3c1cc(Br)ccc1OC)C2=O (stereo not drawn) | · | -18.2% | 7.3% | -0.1%[59 µM] | · | -8.1%
SMILES | PLK1 PBD block | JMJD2A Tudor | HP1b binding inh | G9a inh | Sfp PPTase inh | BAZ2B inh
CCOc1ccc(NC(=O)c2cn(C)c(=O)c3cc(OC)c(OC)cc23)cc1 | · | 3.4% | 37.2% | -0.3%[59 µM] | · | 6.2%
O=C1NC(=O)/C(=C\c2ccccc2Oc2ccc(F)c(F)c2)S1 | 26.7µM* | -21.0% | -0.6% | -2.7%[59 µM] | 15.1% | -28.0%
O=C(CSc1nc2[nH]ncc2c(=O)[nH]1)NCc1ccccc1 | -11.5% | -16.1% | 24.8% | 2.8%[59 µM] | 7.7% | 3.4%
Cc1cc(C)n2nc(C(=O)Nc3cccnc3)nc2n1 | -4.0% | -12.7% | 24.2% | -27.1%[12.7 µM] | -1.5% | 16.4%
C=Cc1ccc(Cn2c(C(=O)O)c(CNCCc3ccco3)c3ccc(C)cc32)cc1 | · | ? | -13.5% | ? | · | 44.7µM*
CCCNC(=O)CCn1cc(-c2ccc(OC)cc2)nc1-c1ccncc1 | -0.4% | -15.2% | 0.4% | 1.2% | 27.0% | -28.1%
Cc1cc(C(=O)N2CCC2(C)C(=O)NS(=O)(=O)c2ccc(Cl)cc2)nn1C (stereo not drawn) | 4.2% | · | · | · | · | ·
COc1cccc(-c2nc(C(N)=O)c3c(n2)n(-c2ccc4c(c2)OCO4)c(=O)n3C)c1OC | · | -17.9% | 16.8%[57 µM] | 5.1%[59 µM] | · | -7.9%
Cc1cccc(NC(=S)NNc2cccc(Cl)c2)c1 | 26.7µM* | 56.2µM* | 10µM* | 31.6µM* | -17.1% | 10µM*
COc1ccc(C(=O)NC(=S)NNC(=O)c2ccc(NC(C)=O)cc2)cc1Br | -12.1% | -15.4% | 12.2% | 39.8µM* | 9.0% | -2.2%
CCn1nc(NS(=O)(=O)c2ccccc2[N+](=O)[O-])c2cc3cccc(C)c3nc21 | ? | ? | -0.4% | ? | 3.1% | ?
CN1CCCC(CN2c3ccccc3Sc3ccccc32)C1 (stereo not drawn) | -6.5% | -35.3% | 10.5% | -9.3%[12.7 µM] | 3.6% | -38.8%
CCOC(=O)N1CCC(NC(=O)c2ccc3c(Cl)c4c(nc3c2)CCCC4)CC1 | -12.5% | -12.0% | 13.0% | -25.3% | 25.1µM* | 7.2%
COC(=O)c1ccccc1NC(=O)C(C)NS(=O)(=O)c1ccc(OC)cc1 (stereo not drawn) | 23.8µM* | 25.3%[11.4 µM] | -14.7% | ? | -2.0% | -4.8%
O=C(/C=C/c1ccc(O)c(O)c1)OCCc1ccccc1 | 2.9% | 89.1µM* | -23.7% | 3.55µM* | ? | ·
COc1ccc(C(=O)Nc2ccccc2C(=O)NC(C)C)cc1OC | 26.7µM* | 50.1µM* | 3.5% | 5.6%[59 µM] | 25.3% | -0.4%
N#Cc1cc2cc3c(cc2nc1SCC(=O)N1CCCC1)OCCO3 | -12.8% | -11.6% | 17.8% | 28.2µM* | -3.1% | -1.8%
C/C=C\C=C/C(=O)Nc1cccc(C2=NOC3(C2)C[C@H](C(N)=O)N(C(=O)c2ccc(OC)cc2)C3)c1 (stereo partly drawn) | ? | ? | ? | ? | 12.6µM* | -21.7%

Source: PubChem (National Center for Advancing Translational Sciences (NCATS))
